High-throughput results (PubChem BioAssay)
E coli growth-1: E. coli growth inhibition, primary screen, OD600. Escherichia coli growth, 23 h; stronger effect = lower value. OD600 absorbance (concentration not given with the values). actives 0.21% (n = 330,000). AID 1053175, 2014;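 active = OD600 absorbance below the run mean of sample wells minus 3.6 SD, in any replicate, cut at about 0.56 in these data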
E coli growth-2: E. coli V3065 growth inhibition, primary screen, counter-screen for AddAB inhibitor project, absorbance, OD600 | inhibition, % at 11.9 µM | AID 449728, 2010 | actives 0.27% (n = 330,000) | 18 h;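 active = inhibition above the campaign's mean inhibition across all tested compounds plus 3 SD, cut at about 9.9% in these data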;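 note: uninfected addAB+ strain grown without phage in ampicillin broth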
phage Ecoli inh: growth loss of phage-infected E. coli, primary screen, RecBCD inhibitor project, absorbance, with phage, HTS | actives 0.26% (n = 360,000) | inhibition, % at 11.9 µM | AID 651602, 2012; in the data active = inhibition above about 11%
Tat transport: E. coli Tat export inhibitors, primary screen, MC4100, TorA-mCherry reporter, fluorescence, single point; inhibition, % at 10 µM; actives 0.036% (n = 340,000); AID 488895, 2010;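 active = mean replicate inhibition at least 50% and at least half of replicates individually reaching 50%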;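 note: exported cargo escapes ClpAP degradation while cytoplasmic cargo is degraded and loses fluorescence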
AddAB inh: growth inhibition of E. coli expressing H. pylori AddAB, primary screen, AddAB inhibitor project, absorbance | AID 435030, 2010 | actives 0.29% (n = 330,000) | inhibition, % at 11.9 µM; in the data active = inhibition above about 12%
RecBCD conf: growth loss of phage-infected RecBCD+ E. coli, confirmation, RecBCD inhibitor project, absorbance, E. coli V66, T4 gene 2 phage | actives 45% (n = 890) | AID 651982, 2013 | shares compounds with phage Ecoli inh | E. coli V66 + T4 2- phage, growth OD | inhibition, % at 11.9 µM;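 active = mean inhibition over triplicates exceeding the hit threshold derived in the original primary screen, cut at about 11% in these data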
Ecoli viability: E. coli viability inhibition, counter-screen for RecBCD inhibitor project, absorbance, high throughput. shares compounds with phage Ecoli inh. absorbance (OD) growth. inhibition, % at 11.9 µM. actives 29% (n = 890). AID 651983, 2013; in the data active = inhibition above about 20%;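 note: E. coli strain V66 grown with compound alone and no phage infection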
AddAB counter: growth loss of phage-infected AddAB-carrying E. coli, confirmation, counter-screen for RecBCD inhibitor project, absorbance, E. coli V3065, T4 phage; shares compounds with phage Ecoli inh; E. coli expressing H. pylori AddAB + T4 phage, OD growth; gene 2 mutant T4, recBCD-deleted host; actives 45% (n = 890); inhibition, % at 11.9 µM;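 active = mean inhibition above the solvent-only control wells' mean plus 3 SD, cut at about 22% in these data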;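 note: higher means less bacterial growth from phage killing when AddAB is blocked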
A number is an active result; – = inactive; · = not tested or not shown. The list is not random: actives were taken first. Their share in the collection is about 0.5%.

SMILES | E coli growth-1 | E coli growth-2 | phage Ecoli inh | Tat transport | AddAB inh | RecBCD conf | Ecoli viability | AddAB counter
Cn1ccc(=O)c2cc([N+](=O)[O-])ccc21 | · | · | 15 | · | · | – | – | 99
Nc1ncnc2c1ncn2C1O[C@H](CO)[C@@H](O)[C@@H]1O (stereo partly specified) | · | – | – | – | – | · | · | ·
CC(C)C[C@@]12C(=O)N(c3cccc(Br)c3)C(=O)N1C(c1ccc(Cl)cc1)C1C(=O)N(C3CCCCC3)C(=O)C12 (stereo partly specified) | – | · | · | · | · | · | · | ·
O=C(Cc1ccc(F)cc1)NN=Cc1ccncc1 | – | · | · | · | · | · | · | ·
Cc1ccc(C2CC=C(C(=O)O)C(c3ccccc3F)N2S(=O)(=O)c2ccc(C)cc2)cc1 (stereo unspecified) | – | · | · | · | · | · | · | ·
Cc1ccc(Cn2c(N)nc3ccccc32)cc1 | · | – | – | – | – | · | · | ·
CN1CCC(=O)N(C(CO)Cc2ccccc2)CC1 (stereo unspecified) | – | · | · | · | · | · | · | ·
CCN1CC2C3C(=O)N(C)C(=O)C3[C@](C)(C1=O)N2C(=O)c1ccc(C(F)(F)F)cc1 (stereo partly specified) | – | · | · | · | · | · | · | ·
COc1cccc(NC(=O)Nc2nc(SC(C)(C)C)ns2)c1 | – | – | 13 | – | – | – | – | –
Cc1ccc(C(=O)CC(=O)COc2ccc(Cl)cc2C)cc1 | – | – | 12 | – | – | – | – | –
CCN(CC)S(=O)(=O)c1cc(OC)ccc1N=Nc1ccc(O)c2ncccc12 | · | · | 12 | – | · | – | – | –
NC(=S)NN=Cc1cc(-c2cccc(N)c2)ccn1 | · | · | 21.2 | · | · | 13.8 | – | 31.7
CC(=NNC(=O)C(O)(c1ccccc1)c1ccccc1)c1ccc([N+](=O)[O-])o1 | – | · | · | · | · | · | · | ·
COc1ccc(-c2oc3ccccc3c(=O)c2OCC(=O)O)cc1 | – | – | – | – | – | · | · | ·
Cc1cccc(NC(=O)COC(=O)c2c(-c3ccccc3)noc2C)c1 | · | · | 12.6 | · | · | – | – | –
O=C(CCc1ccccc1)NC(c1cccs1)c1cc(Cl)c2cccnc2c1O (stereo unspecified) | – | · | 17 | – | · | – | – | –
OC(c1cccc(Cl)c1)c1ncc(-c2ccc3ccccc3c2)[nH]1 (stereo unspecified) | · | · | 15 | · | · | 12 | – | –
CC1(C)CC(=O)C(C=Nc2ccc(O)cc2)=C(O)C1 | – | – | – | – | – | · | · | ·
CC(NC(=O)Nc1nnc(C(F)(F)F)s1)(C(F)(F)F)C(F)(F)F | – | 11 | 13 | – | – | 15 | – | –
Oc1c(Br)cc(Br)cc1CNc1cccc2cccnc12 | – | – | – | – | – | · | · | ·
COc1ccc(NC(=O)CSc2nnc(Cc3cccn3C)n2-c2ccc(OC)cc2)cc1 | – | – | – | – | – | · | · | ·
Cc1ccc(-c2cnc(C(O)c3cc(F)cc(Cl)c3)[nH]2)cc1 (stereo unspecified) | · | · | 12 | · | · | – | – | –
CCCC(=O)NC(c1ccco1)c1cc([N+](=O)[O-])c2cccnc2c1O (stereo unspecified) | – | – | – | – | – | · | · | ·
CNc1cccnc1C=NNC(N)=S | · | · | – | – | · | · | · | ·
CC(=O)c1ccc(NC(=O)Nc2cccc(Cl)c2)cc1 | 0.51 | – | 11 | – | – | – | – | –
SMILES | E coli growth-1 | E coli growth-2 | phage Ecoli inh | Tat transport | AddAB inh | RecBCD conf | Ecoli viability | AddAB counter
CCn1cc(C(=O)O)c(=O)c2cc(F)c(N3CCNCC3)nc21 | 0.059 | · | 102 | 62 | · | 102 | 103 | 102
Cc1ccc(/C=C/C(=O)c2ccccc(=O)c2O)c(C)c1 | – | – | 13 | – | – | – | – | –
C=C(C)CNC(=O)C1CCC(=O)N(CCCc2ccccc2)C1 (stereo unspecified) | · | – | 30 | – | – | – | – | –
COC(=O)/C(=C\c1ccc([N+](=O)[O-])o1)NC(=O)c1ccccc1 | – | – | – | – | – | · | · | ·
CN1CCN(C(=O)/C=C/c2ccc([N+](=O)[O-])o2)CC1 | 0.427 | · | 17.4 | – | · | 12.4 | – | 81.9
Oc1c(C(Nc2ccccn2)c2cccnc2)cc(Cl)c2cccnc12 (stereo unspecified) | – | 10 | 18 | – | – | – | – | –
CCN(CC)c1ccc(C(=C2C=CC(=[N+](CC)CC)C=C2)c2ccccc2)cc1 | · | · | 79 | 64 | · | 73 | 80 | 83
CCOC(=O)c1cn(CC)c2ccc(Br)cc2c1=O | – | – | – | – | – | · | · | ·
O=C(NNC(=O)c1ccco1)c1ccccc1 | – | – | – | – | – | · | · | ·
Cc1ccc(NC(=O)Nc2ccc(F)cc2)cc1Cl | – | – | 12 | – | – | – | – | –
COC(=O)c1c(NC(=O)Cc2cccs2)sc2c1CCC(C)C2 (stereo unspecified) | – | – | – | – | – | · | · | ·
CC1(C)S[C@@H]2[C@H](NC(=O)[C@H](N)c3ccccc3)C(=O)N2[C@H]1C(=O)OC1OC(=O)c2ccccc21 (stereo partly specified) | · | – | 21.4 | – | – | 29.5 | 53.0 | –
Cc1cccc(NC(=S)NNC(=O)c2ccc(O)cc2O)c1C | – | – | – | – | – | · | · | ·
CCN1C(=O)C2C(c3ccc(-c4ccc(C(C)=O)cc4)cc3)N3CCCC[C@@]3(C(=O)OC)C2C1=O (stereo partly specified) | – | · | · | · | · | · | · | ·
CC(=O)NC(c1ccc(C)cc1)c1cc([N+](=O)[O-])c2cccnc2c1O (stereo unspecified) | – | – | – | – | – | · | · | ·
Nc1nc(SCc2ccccc2)c2[nH]cnc2n1 | – | – | – | – | – | · | · | ·
CCCCC(=O)NC(c1cccc([N+](=O)[O-])c1)c1ccc2cccnc2c1O (stereo unspecified) | – | · | 19 | – | · | 16 | – | 25
COc1cccc(N=Nc2ccc3cccnc3c2O)c1 | – | 15 | 14 | – | – | – | – | –
CCn1c(C)cc(C(=O)COC(=O)CNC(=O)c2ccco2)c1C | · | · | 11 | · | · | – | – | –
C/C=N/NC(=O)c1cc(Br)ccc1O | · | – | – | – | – | · | · | ·
COc1ccc(-c2nc3ccccn3c2C=O)cc1 | – | – | – | – | – | · | · | ·
Oc1c(C(Nc2cccc(C(F)(F)F)c2)c2cccnc2)ccc2cccnc12 (stereo unspecified) | – | – | 12 | – | – | – | – | –
COc1ccc(N(C)S(=O)(=O)c2ccc(Cl)c(C(=O)NNC(=O)c3ccccc3O)c2)cc1 | – | · | 12 | – | · | – | – | –
CCCOc1ccc(C=NNC(=S)Nc2ccccc2[N+](=O)[O-])c(O)c1 | – | · | · | · | · | · | · | ·
COC(=O)CC1c2cc(F)ccc2S(=O)(=O)N1c1ccccc1 (stereo unspecified) | – | · | · | · | · | · | · | ·
